Measurements as given in PubChem BioAssay (NCATS).
Records with an inconclusive call do not appear. Active and inactive are the calls of the source. Unless noted, calls follow the shape of the dose curve; as a rule, active = well fitted curve in the direction sought with a large enough effect; inconclusive = small, poorly fitted or top-dose-only effect, or another doubt; inactive = no such curve, though single readings can be large; an effect the other way counts as inactive or inconclusive.

Legend:
[1] = qHTS drug screen for cell cycle checkpoint inhibitors in PARPi-resistant BRCA-mutant ovarian cancer cell lines. (AID 1963452; calls by dose curve); settings: PEO1/OlaR viability, CellTiter-Glo luminescence, 96 h, stronger effect = lower value
Outline: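 PEO1, PEO4 and PEO1/OlaR ovarian cancer cells, 600 per well, exposed 96 h at 37C to a dilution series. Viability read by CellTiter-Glo luminescence, normalized to DMSO and empty wells; activity summarized as Z-AUC.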

[2] = qHTS profiling for inhibitors of Plasmodium falciparum proliferation (AID 504749); also: nearly all actives have a fitted effect of over 60% in size; also: potency is read from the fitted curve at half-maximal effect;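 as to activity, negative = inhibition: 0% = DMSO vehicle and full inhibition = artemisinin control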; settings: P. falciparum in erythrocytes, SYBR Green DNA, 72 h
Outline: (§1)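 Parasite proliferation within erythrocytes, 72 h exposure. Endpoint: SYBR Green I fluorescence after overnight lysis at room temperature. Controls: 0.29 uM artemisinin, DMSO.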

3D7 = test: as above; settings: P. falciparum in erythrocytes, SYBR Green DNA, 72 h; series mostly up to 28.7 µM
Outline: as §1

7G8 = test: as above; settings: P. falciparum in erythrocytes, SYBR Green DNA, 72 h; series mostly up to 28.7 µM
Outline: as §1

AA1029 = test: as above; settings: P. falciparum in erythrocytes, SYBR Green DNA, 72 h; series mostly up to 28.7 µM
Outline: as §1

AS120 = test: as above; settings: P. falciparum in erythrocytes, SYBR Green DNA, 72 h; series mostly up to 28.7 µM
Outline: as §1

ATS189 = test: as above; settings: P. falciparum in erythrocytes, SYBR Green DNA, 72 h; series mostly up to 28.7 µM
Outline: as §1

ATS95 = test: as above; settings: P. falciparum in erythrocytes, SYBR Green DNA, 72 h; series mostly up to 28.7 µM
Outline: as §1

C2A = test: as above; settings: P. falciparum in erythrocytes, SYBR Green DNA, 72 h; series mostly up to 28.7 µM
Outline: as §1

CP185 = test: as above; settings: P. falciparum in erythrocytes, SYBR Green DNA, 72 h; series mostly up to 28.7 µM
Outline: as §1

CP191 = test: as above; settings: P. falciparum in erythrocytes, SYBR Green DNA, 72 h; series mostly up to 28.7 µM
Outline: as §1

CP192 = test: as above; settings: P. falciparum in erythrocytes, SYBR Green DNA, 72 h; series mostly up to 28.7 µM
Outline: as §1

CP194 = test: as above; settings: P. falciparum in erythrocytes, SYBR Green DNA, 72 h; series mostly up to 28.7 µM
Outline: as §1

[3] = KB-3-1 P-gp reporter qHTS against the NCATS DSHEA and TCM libraries (AID 1919975); settings: KB-3-1 parental cells, CellTiter-Glo luminescence viability, 72 h; series mostly up to 26.1 µM; also: 0% is about no effect
Outline: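 72 h exposure of KB-3-1 cells (DMEM, 10% FBS) to DSHEA/TCM samples, concentration-response; cell viability measured as CellTiter-Glo luminescence after 30 min at room temperature.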

[4] = biological target: Cytochrome P450 1A2 (Homo sapiens) (UniProt P05177); test: qHTS for inhibitors of CYPIA2 against the NCATS DSHEA and TCM libraries (AID 1919976); settings: recombinant CYP1A2 enzyme activity, luminescence; series mostly up to 37 µM;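 also: light from luciferin formed by CYP1A2 from a pro-luciferin substrate; % is scaled to controls: 0 for no effect and ±100 for the full control effect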
Cytochrome P450 1A2 (Homo sapiens), sequence (P05177 whole entry, looked up): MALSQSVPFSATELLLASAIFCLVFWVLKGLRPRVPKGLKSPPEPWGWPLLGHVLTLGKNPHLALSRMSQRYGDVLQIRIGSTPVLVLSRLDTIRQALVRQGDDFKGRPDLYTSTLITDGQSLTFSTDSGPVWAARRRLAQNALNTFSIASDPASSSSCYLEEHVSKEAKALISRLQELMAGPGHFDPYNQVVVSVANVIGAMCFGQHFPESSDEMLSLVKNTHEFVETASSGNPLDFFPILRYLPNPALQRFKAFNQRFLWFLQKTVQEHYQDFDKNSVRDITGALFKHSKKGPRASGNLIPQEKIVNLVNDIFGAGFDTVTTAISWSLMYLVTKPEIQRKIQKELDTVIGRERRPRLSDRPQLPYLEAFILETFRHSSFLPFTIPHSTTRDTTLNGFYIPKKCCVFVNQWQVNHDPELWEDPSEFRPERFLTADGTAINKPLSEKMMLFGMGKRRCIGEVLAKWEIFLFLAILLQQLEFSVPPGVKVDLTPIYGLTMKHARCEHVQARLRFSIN
Outline: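 CYP1A2 + luciferin substrate, 100 mM KPO4-type buffer; cmpd 15 min RT; 1x NADPH regen, 30-45 min RT dark; detection reagent 30 min RT; luminescence. Minus-enzyme wells as background; furafylline intraplate control.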

[5] = qHTS Counterscreen for compound interference against the NCATS DSHEA and TCM libraries (AID 1919978); settings: firefly luciferase detection reagent interference, luminescence; also: % of control where 0% means no effect
Outline: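 Read-out is luminescence after 30 min at RT with luciferin detection reagent. Before that, compounds (19.5 nM to 39.8 uM final) sat 15 min at RT with 1 uM D-luciferin or 100 mM potassium phosphate buffer. PTC124 served as intraplate control.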

[6] = Dual reporter qHTS for agonist of Pregnane X Receptor (hPXR) against the NCATS DSHEA and TCM libraries: Fluorescence readout (AID 1920058); settings: PXR dual reporter cells; series mostly up to 40 µM; also: 0% is about no effect
Outline: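 HepG2 hPXR-Luc, 2000 cells/well, 5 h attach; cpds ~24 h, 37 °C/5% CO2; CellTiter-Fluor 1 h; fluor. Ex/Em 405/540 nm = viability.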

[7] = biological target: Nuclear receptor subfamily 1 group I member 2 (Homo sapiens) (UniProt O75469); test: Dual reporter qHTS for agonist of Pregnane X Receptor (hPXR) against the NCATS DSHEA and TCM libraries: Luminescence readout (AID 1920059); settings: hPXR dual reporter cells, luciferase luminescence agonist; series mostly up to 40 µM; also: potency is read from the fitted curve at half-maximal effect
Nuclear receptor subfamily 1 group I member 2 (Homo sapiens), sequence (O75469 whole entry, looked up): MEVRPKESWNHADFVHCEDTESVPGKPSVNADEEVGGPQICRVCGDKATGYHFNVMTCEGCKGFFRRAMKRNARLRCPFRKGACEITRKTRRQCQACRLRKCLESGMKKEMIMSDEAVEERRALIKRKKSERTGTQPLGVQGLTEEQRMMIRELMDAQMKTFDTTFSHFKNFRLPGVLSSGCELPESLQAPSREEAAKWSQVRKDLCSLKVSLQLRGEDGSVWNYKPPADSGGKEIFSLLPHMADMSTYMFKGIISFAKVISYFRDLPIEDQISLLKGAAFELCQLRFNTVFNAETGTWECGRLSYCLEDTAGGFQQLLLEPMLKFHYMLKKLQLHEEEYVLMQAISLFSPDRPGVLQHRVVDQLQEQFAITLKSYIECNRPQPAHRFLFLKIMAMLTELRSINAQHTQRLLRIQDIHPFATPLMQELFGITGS
Outline: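 hPXR-LucHepG2 cells in phenol red-free DMEM with 5% charcoal-stripped FBS, 2000 cells/well, attached 5 h, then exposed 24 h at 37C to compounds; rifampicin as positive agonist control (2.8 nM–92 uM). Luciferase luminescence read.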

[8] = biological target: Nuclear receptor subfamily 1 group I member 2 (Homo sapiens) (UniProt O75469); test: Dual reporter qHTS for antagonist of Pregnane X Receptor (hPXR) against the NCATS DSHEA and TCM libraries: Luminescence Readout (AID 1920060); settings: hPXR dual reporter cells, luciferase luminescence, antagonist mode; series mostly up to 40 µM;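 also: HepG2 cells carrying hPXR luciferase reporter stimulated with rifampicin at 2 µM; 0% is about no effect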
Outline: (§2)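 HepG2 hPXR-Luc, 2000 cells/well, charcoal-stripped FBS medium; 5 h attach; RIF 2 uM final; 24 h 37C/5% CO2; CellTiter-Fluor 1 h, fluor 405/540; ONE-Glo 30 min RT, lum.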

[9] = Dual reporter qHTS for antagonist of Pregnane X Receptor (hPXR) against the NCATS DSHEA and TCM libraries: Fluorescence Readout (AID 1920061); settings: PXR dual reporter cells, antagonist mode; series mostly up to 40 µM; also: 0% is about no effect
Outline: as §2

[10] = measured here: PEO1 parental Z-AUC
[11] = at 28.7 µM (top of the series), parasite line A
[12] = at 28.7 µM (top of the series), parasite line B

CO[C@H]1C[C@@H]2CC[C@@H](C)[C@@](O)(O2)C(=O)C(=O)N2CCCC[C@H]2C(=O)O[C@H]([C@H](C)C[C@@H]2CC[C@@H](OC(=O)C(C)(CO)CO)[C@H](OC)C2)CC(=O)[C@H](C)/C=C(\C)[C@@H](O)[C@@H](OC)C(=O)[C@H](C)C[C@H](C)/C=C/C=C/C=C/1C
inactive: Z-AUC [1] -1.22 | activity, negative = inhibition [2, 11] 5.02% | activity, negative = inhibition [2, 12] 6.39% | Potency (3D7) | Potency (7G8) | Potency (AA1029) | Potency (AS120) | Potency (ATS189) | Potency (ATS95) | Potency (C2A) | Potency (CP185) | Potency (CP191) | Potency (CP192) | Potency (CP194)
-1.04: Z-AUC [1, 10]
-0.64: Z-AUC ([1]; measured here: PEO4 Z-AUC)

C=C1CC[C@H](O)C/C1=C\C=C1/CCC[C@]2(C)[C@@H]([C@H](C)CCCC(C)C)CC[C@@H]12
active: Potency [7] 31.6 µM
inactive: outcome [3] | Potency [4] | max response [5] 0.0382% | outcome [6] | outcome [8] | outcome [9]

C[C@H]1O[C@@H](O[C@H]2[C@@H](O)C[C@H](O[C@H]3[C@@H](O)C[C@H](O[C@H]4CC[C@@]5(C)[C@H](CC[C@@H]6[C@@H]5C[C@@H](O)[C@]5(C)[C@@H](C7=CC(=O)OC7)CC[C@]65O)C4)O[C@@H]3C)O[C@@H]2C)C[C@H](O)[C@@H]1O
active: Potency (7G8) 11.2 µM
-1.33: Z-AUC ([1]; measured here: PEO4 Z-AUC)
inactive: Z-AUC [1] -1.16 | activity, negative = inhibition [2, 11] -10.9% | activity, negative = inhibition [2, 12] 10.4% | Potency (3D7) | Potency (AA1029) | Potency (AS120) | Potency (ATS189) | Potency (ATS95) | Potency (C2A) | Potency (CP185) | Potency (CP191) | Potency (CP192) | Potency (CP194)
-1.92: Z-AUC [1, 10]

CCC[C@@H]1C[C@@H](C(=O)N[C@@H]([C@H]2O[C@H](SC)[C@H](O)[C@@H](O)[C@H]2O)[C@H](C)Cl)N(C)C1
1.69: Z-AUC [1, 10]
inactive: Z-AUC [1] 1.72
1.63: Z-AUC ([1]; measured here: PEO4 Z-AUC)

Nc1ncnc2c1ncn2[C@H]1CC[C@@H](CO)O1
inactive: activity, negative = inhibition [2, 11] 5.25% | activity, negative = inhibition [2, 12] 9.47% | Potency (3D7) | Potency (7G8) | Potency (AA1029) | Potency (AS120) | Potency (ATS189) | Potency (ATS95) | Potency (C2A) | Potency (CP185) | Potency (CP191) | Potency (CP192) | Potency (CP194)

CCCOc1cc(N)ccc1C(=O)OCCN(CC)CC
inactive: activity, negative = inhibition ([2]; at 12.8 µM (top of the series), parasite line A) -3.32% | activity, negative = inhibition ([2]; at 12.8 µM (top of the series), parasite line B) 4.44% | Potency (3D7) | Potency (7G8) | Potency (AA1029) | Potency (AS120) | Potency (ATS189) | Potency (ATS95) | Potency (C2A) | Potency (CP185) | Potency (CP191) | Potency (CP192) | Potency (CP194)

C=CC(C)(O)CC/C=C(\C)CCC=C(C)C (centres undefined)
inactive: activity, negative = inhibition [2, 11] 2.76% | activity, negative = inhibition [2, 12] -4.38% | Potency (3D7) | Potency (7G8) | Potency (AA1029) | Potency (AS120) | Potency (ATS189) | Potency (ATS95) | Potency (C2A) | Potency (CP185) | Potency (CP191) | Potency (CP192) | Potency (CP194)

CCCCCCCCCCCCOCCCN
inactive: activity, negative = inhibition [2, 11] -4.13% | activity, negative = inhibition [2, 12] 8.54% | Potency (3D7) | Potency (7G8) | Potency (AA1029) | Potency (AS120) | Potency (ATS189) | Potency (ATS95) | Potency (C2A) | Potency (CP185) | Potency (CP191) | Potency (CP192) | Potency (CP194)
